Assay outcomes deposited in PubChem BioAssay by National Center for Advancing Translational Sciences (NCATS).
LmPK inh = inhibitors of Leishmania mexicana pyruvate kinase. AID 1721. Potency, µM (titrated, usually from 57.5 µM), without a hit: top-dose activity change, negative = inhibition, hits mostly inhibitors. hit rate 0.37% among 290,000. Q27686. purified LmPK, Kinase-Glo ATP luminescence, 1 h; note: potency is the fitted concentration of half-maximal effect; % is set by controls: 0 for no effect and ±100 for the full control effect
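Screened at intermediate enzyme activity to detect both inhibitors and activators: LmPK at 0.1 nM, with a 0.5 nM enzyme column as activation reference. PEP 0.5 mM, ADP 0.1 mM; ATP detected by luminescence after 1 h.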
RE007 growth inh = less growth of the S. pombe RE007 Vpr strain; S. pombe RE007 Vpr strain, BacTiter-Glo ATP luminescence, 24 h; Potency, µM (highest dose often 92.2 µM), without a hit: at the top dose activity change, negative = less growth, actives largely listed as inhibitors; hit rate 0.21% among 360,000; active = well fitted falling curve with a large enough effect; inconclusive = small, poorly fitted or top-dose-only effect; inactive = no such curve, though single readings can be large or run the other way; note: potency is the fitted concentration of half-maximal effect; % is set by controls: 0 for no effect and ±100 for the full control effect; nearly all actives have a fitted effect of over 50% in size
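Fission yeast RE007 carrying one integrated HIV-1 vpr copy, seeded at OD 0.01 in PMG+AL medium with 23 nL pinned compound. Grown 24 h at 30 degrees; viability read by BacTiter-Glo luminescence after 5 min.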
Shiga toxin inh = inhibitors of Shiga toxin in Vero cells; inhibition, % at 38.7 µM; hit rate 9.2% among 290,000; Vero cells, Shiga toxin protein synthesis inhibition reporter; AID 2315; in the data active = inhibition mostly above about 28%, no sharp cut-off; inactive = mostly below about 43%; note: 0% is about no effect
Tb PYK inh = T. brucei pyruvate kinase inhibition. Q57TT1. TbPYK enzyme, Kinase-Glo Plus ATP luminescence, 45 min. Potency, µM (top dose mostly 76.8 µM), for the others: at the highest dose activity, negative = inhibition, hits mostly inhibitors. hit rate 0.12% among 410,000; note: potency is the fitted concentration of half-maximal effect; % is set by controls: 0 for no effect and ±100 for the full control effect; nearly all actives have a fitted effect of over 50% in size
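Screened from lowest to highest concentration, compounds were pinned into TbPYK/substrate mixtures, and ADP (130 uM final) was added. Plates sat at room temperature for 45 min prior to Kinase-Glo Plus detection by luminescence.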
Giardia FBPA inh = blocks Giardia fructose-bisphosphate aldolase activity | A8B2U2 | purified Giardia FBPA | Potency, µM (titrated, usually from 59.6 µM), for inactives: at the highest dose activity, negative = inhibition, actives largely listed as inhibitors | hit rate 0.71% among 290,000 | AID 2451; note: potency is the fitted concentration of half-maximal effect; % is set by controls: 0 for no effect and ±100 for the full control effect; nearly all actives have a fitted effect of over 55% in size
Target sequence (A8B2U2 whole entry, looked up): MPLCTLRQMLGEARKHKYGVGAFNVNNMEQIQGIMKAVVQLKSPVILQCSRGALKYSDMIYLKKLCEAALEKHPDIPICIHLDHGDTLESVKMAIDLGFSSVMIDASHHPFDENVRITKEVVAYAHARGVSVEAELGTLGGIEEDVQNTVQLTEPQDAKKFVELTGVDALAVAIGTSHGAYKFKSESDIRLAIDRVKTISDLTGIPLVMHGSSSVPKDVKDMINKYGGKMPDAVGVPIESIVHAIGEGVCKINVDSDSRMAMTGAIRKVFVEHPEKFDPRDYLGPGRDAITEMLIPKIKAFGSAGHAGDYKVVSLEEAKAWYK
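Giardia FBPA (40 nM reagent) was preincubated 10 min at RT with compound (up to 57.5 uM final), then substrate plus GAPDH/TPI/NAD/arsenate coupling system with diaphorase/resazurin was added; resorufin fluorescence (525/598 nm) was read after 20 min.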
CHX counter = counter-screen for Shiga toxin inhibitors: cycloheximide protein synthesis inhibition; hit rate 12% among 300,000; cell reporter, cycloheximide protein synthesis inhibition counterscreen; max response, %; in the data active = max response mostly above about 13%, no sharp cut-off; inactive = mostly below about 14%; note: read at 38.3 µM for the half of the compounds with a filed dose; 0% is about no effect
* marks the source's active call; other numbers are inactive results; [ ] = remark or other dose. This is one part of a sample in which hits are shown more often than they occur. Unless noted, calls come from the whole dose curve; as a rule, active = well fitted curve in the direction sought with a large enough effect; inconclusive = small, poorly fitted or top-dose-only effect, or another doubt; inactive = no such curve, though single readings can be large; an effect the other way counts as inactive or inconclusive.

How did COc1ccc(OCCCSc2ncccn2)cc1 do in these assays?
LmPK inh: -2%; RE007 growth inh: -10%; Shiga toxin inh: 104*; Tb PYK inh: -8%; Giardia FBPA inh: -4%; CHX counter: 39*

Results for Cc1ccc(CNc2ccc([N+](=O)[O-])cc2C(N)=O)cc1 ?
RE007 growth inh: 5%; Tb PYK inh: 5%

How did CCOC(=O)c1ccc(NC(=O)NCCOCCn2c(=O)oc3ccccc32)cc1 do in these assays?
Tb PYK inh: 1%

Results for Cc1ccccc1CNC(=O)C(=O)NCC(c1cccs1)S(=O)(=O)c1ccc(Cl)cc1 (configuration not stated) ?
Tb PYK inh: 6%

Results for COc1cc(C2CC(=O)N(Cc3ccc(F)cc3)c3ccccc3S2)cc(OC)c1OC (configuration not stated) ?
Tb PYK inh: 0%

How did COc1ccc(NC(=O)c2sc3nc4c(cc3c2N)CN(C(C)C)CC4)c(OC)c1 do in these assays?
Tb PYK inh: -9%

What do the screens show for `CCN(CC(=O)Nc1ccc(OC)c(Cl)c1)CC(=O)NC(C)C`?
LmPK inh: -1%; RE007 growth inh: -29%; Shiga toxin inh: -8; Tb PYK inh: -1%; Giardia FBPA inh: -5%; CHX counter: 2

How did CC(=O)Nc1ccc2c(c1)OCCOCCOc1cc(NC(C)=O)ccc1OCCOCCOCCO2 do in these assays?
LmPK inh: -7%; Shiga toxin inh: -13; Giardia FBPA inh: 1%; CHX counter: -2

Results for Nc1c(C(=O)N/N=C/c2ccccc2)cnn1-c1ccccc1 ?
LmPK inh: -6%; RE007 growth inh: 6%; Shiga toxin inh: 96*; Tb PYK inh: 2%; Giardia FBPA inh: 0%; CHX counter: 45*

What do the screens show for `C=C(C(=O)Oc1c(C(C)(C)C)cccc1C(C)(C)C)c1ccccc1`?
RE007 growth inh: -11%; Tb PYK inh: 5%

What do the screens show for `N/C(=N\OC(=O)CCc1ccccc1)c1ccc(Br)cc1`?
LmPK inh: -5%; RE007 growth inh: -16%; Shiga toxin inh: 71*; Tb PYK inh: 2%; Giardia FBPA inh: 0%; CHX counter: 38*

How did CCCOC(=O)Nc1nc(-c2ccc(C)cc2)c(C)s1 do in these assays?
LmPK inh: -3%; RE007 growth inh: inconclusive; Shiga toxin inh: 65*; Tb PYK inh: -6%; Giardia FBPA inh: 11%; CHX counter: 27*

Results for COc1cccc(CNC(=O)CSc2nc3ccc(C)cc3[nH]2)c1 ?
LmPK inh: 4%; RE007 growth inh: -3%; Shiga toxin inh: 33; Tb PYK inh: 3%; Giardia FBPA inh: -4%; CHX counter: 17*

Results for CC(C)NC(=O)c1ccc2c3n(nc2c1)-c1ccc(Cl)cc1CO3 ?
LmPK inh: -4%; RE007 growth inh: -1%; Shiga toxin inh: 60*; Tb PYK inh: -9%; Giardia FBPA inh: -5%; CHX counter: 21*

How did COc1ccccc1NC(=O)c1cc2c([nH]c1=O)CC(C)(C)CC2=O do in these assays?
Tb PYK inh: -4%

Results for CCOc1ccc(C(=O)N2CCCC(c3nc(-c4ccc(C)o4)no3)C2)cc1 (configuration not stated) ?
LmPK inh: 1%; RE007 growth inh: 6%; Shiga toxin inh: 67; Tb PYK inh: 2%; CHX counter: 4

What do the screens show for `CCCOc1ccc(/C=N/Nc2ccccc2[N+](=O)[O-])c(O)c1`?
LmPK inh: -14%; RE007 growth inh: -16%; Shiga toxin inh: 74*; Tb PYK inh: inconclusive; Giardia FBPA inh: 2%; CHX counter: 58*

What do the screens show for `C/C(CCc1ccccc1)=N\NC(=O)c1ccccc1`?
LmPK inh: 0%; RE007 growth inh: 1%; Shiga toxin inh: 90*; Tb PYK inh: 1%; Giardia FBPA inh: -3%; CHX counter: 30*

Results for N=C(N)SCCN=C(N)N ?
Shiga toxin inh: -8; Giardia FBPA inh: -4%; CHX counter: 0

How did O=C(CSc1ccccn1)N1CCN(c2ccccc2)CC1 do in these assays?
LmPK inh: 0%; RE007 growth inh: -24%; Shiga toxin inh: 35*; Tb PYK inh: -20%; Giardia FBPA inh: -10%; CHX counter: 35*

How did CSc1cccc(NC(=O)c2ccc3c(c2)c(C)c(C)n3Cc2ccc(F)cc2)c1 do in these assays?
Tb PYK inh: 1%[15.4 µM]

How did CCCN(CCC)C(=O)[C@@H](CCC(=O)O)NC(=O)c1ccccc1 do in these assays?
Tb PYK inh: 0%; Giardia FBPA inh: 0%[21.7 µM]

What do the screens show for `CCOc1ccc(-c2nnc(-c3ccc(OC)cc3)o2)cc1`?
LmPK inh: 3%; RE007 growth inh: -7%; Shiga toxin inh: 9; Tb PYK inh: -6%; Giardia FBPA inh: 5%; CHX counter: -1

What do the screens show for `O=C(CSc1n[nH]c(=O)n1C1CC1)c1ccc2c(c1)OCCO2`?
LmPK inh: 5%; RE007 growth inh: 21%; Shiga toxin inh: 57*; Tb PYK inh: -1%; Giardia FBPA inh: 7%; CHX counter: 37*

How did O=C(CC1SC(=NCCc2ccccc2)N(/N=C/c2cccs2)C1=O)Nc1ccc(Cl)cc1 (configuration not stated) do in these assays?
LmPK inh: 0%; RE007 growth inh: -16%; Shiga toxin inh: 21; Tb PYK inh: 4%; Giardia FBPA inh: -1%; CHX counter: 13*

Results for O=C(/C=C/c1ccccc1)NC(=S)Nc1cccnc1 ?
LmPK inh: 2%; RE007 growth inh: 1%; Shiga toxin inh: -2; Tb PYK inh: -6%; Giardia FBPA inh: -2%; CHX counter: 12

How did COc1ccc(NC(=O)C2C3CC/C=C\CCC32)cc1 (configuration not stated) do in these assays?
LmPK inh: 4%; RE007 growth inh: -2%; Shiga toxin inh: 57*; Tb PYK inh: -1%; Giardia FBPA inh: 1%; CHX counter: 24*

What do the screens show for `CCc1ccc(N2CC(C(=O)Nc3nc4ccc(S(C)(=O)=O)cc4s3)CC2=O)cc1` (configuration not stated)?
LmPK inh: 7%; RE007 growth inh: 3%; Shiga toxin inh: 67*; Tb PYK inh: 2%; Giardia FBPA inh: -6%; CHX counter: 17*

What do the screens show for `COc1cccc(NC(=O)Cn2nnc(-c3nc(-c4ccccc4)no3)c2N)c1`?
Tb PYK inh: 7%

What do the screens show for `COc1ccc(-c2noc(CSc3nnc(-c4ccncc4)n3-c3ccccc3)n2)cc1`?
Tb PYK inh: -11%

Results for Cc1ccc2nc(-c3ccc4c(c3)NC(=O)CO4)cn2c1 ?
LmPK inh: -5%; RE007 growth inh: -20%; Shiga toxin inh: 72*; Tb PYK inh: -11%; Giardia FBPA inh: inconclusive; CHX counter: 42*
